BRCA1 expr act = BRCA1 expression activation. hit rate 1.1% among 380,000. Potency, µM (series often up to 46.1 µM), without a hit: at the top dose activation, hits mostly activators. AID 624202. MCF7-BRCA1-FFLuc reporter, luminescence, 48 h; response scale: scaled: vehicle 0%, 10 µM genistein 100%; note: potency is the fitted concentration of half-maximal effect; nearly all actives have a fitted effect of over 80% in size
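Using MCF7 cells harboring a BRCA1 firefly luciferase reporter, plated 2 h before compound pinning, the screen measured luminescence after 48 h incubation. Responses were normalized to DMSO and 10 microM genistein, then fitted for concentration-effect.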
gsp antag = gsp mutant antagonism; gsp-mutant cells, cAMP HTRF, 30 min; hit rate 0.4% among 340,000; Potency, µM (doses to about 76.9 µM), without a hit: at the highest dose activity change, negative = inhibition, hits mostly inhibitors; AID 624288; calls by dose curve; cell line not stated here;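 note: intracellular cAMP measured with PDE inhibitor Ro 20-1724 present during compound exposure; potency is the fitted concentration of half-maximal effect; % is set by controls: 0 for no effect and ±100 for the full control effect; nearly all actives have a fitted effect of over 65% in size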
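Measurement of cellular cAMP by homogeneous time-resolved fluorescence following a 30 min compound exposure at 37C. The PDE inhibitor […] was present throughout; the assay buffer was DPBS with 0.05% BSA and 0.005% Tween 20.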
mIDH1 inhibitor = inhibitors of human mutant IDH1 R132H | O75874 | IDH1-R132H enzyme, NADPH consumption, diaphorase/resazurin fluorescence | hit rate 0.093% among 390,000 | Potency, µM (highest dose often 76.6 µM), without a hit: top-dose activity change, negative = inhibition, hits mostly inhibitors; note: potency is the fitted concentration of half-maximal effect; % is set by controls: 0 for no effect and ±100 for the full control effect; nearly all actives have a fitted effect of over 65% in size
Target sequence (O75874 whole entry R132H, stated change not applied): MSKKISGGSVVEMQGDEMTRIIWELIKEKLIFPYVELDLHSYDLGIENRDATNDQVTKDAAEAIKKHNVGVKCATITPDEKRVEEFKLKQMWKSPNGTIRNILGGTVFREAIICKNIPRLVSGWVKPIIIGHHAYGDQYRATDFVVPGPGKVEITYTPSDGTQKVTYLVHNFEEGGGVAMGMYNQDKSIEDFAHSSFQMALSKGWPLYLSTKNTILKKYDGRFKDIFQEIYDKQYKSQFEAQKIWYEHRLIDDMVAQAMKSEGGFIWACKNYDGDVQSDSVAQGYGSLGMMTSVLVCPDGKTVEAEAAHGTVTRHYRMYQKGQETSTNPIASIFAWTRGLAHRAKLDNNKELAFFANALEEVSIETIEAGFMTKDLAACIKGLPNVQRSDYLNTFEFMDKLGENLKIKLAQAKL
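IDH1-R132H (0.5 ug/mL dispensed) in pH 7.5 Tris buffer was preincubated 30 min with compound, then given a substrate mix of 0.016 mM NADPH and 2 mM alpha-KG for 80 min at room temperature; remaining NADPH was read by diaphorase/resazurin fluorescence.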
gsp agonist = gsp mutant agonism | gsp mutant cells, cAMP HTRF, 30 min | Potency, µM (series often up to 76.9 µM), for the others: at the top dose activation (cAMP increase), most hits filed as activators | hit rate 0.13% among 340,000; active = well fitted activation curve with a large enough effect; inconclusive = small, poorly fitted or top-dose-only effect, or another doubt; inactive = no such curve, though single readings can be large or run the other way; cell line not stated here;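 note: phosphodiesterase inhibitor Ro 20-1724 added with compounds to block cAMP breakdown; potency is the fitted concentration of half-maximal effect; nearly all actives have a fitted effect of over 60% in size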
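Cells in DMEM/10% FBS with G418 were pretreated with compounds in DMSO plus […] (300 uM stock) for 30 min at 37C. cAMP was measured by HTRF (cAMP-d2 plus anti-cAMP antibody-K) after 30 min at room temperature.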
IL2 activator = activates IL-2 in a cell-based reporter assay; IL-2 activation reporter assay, cell-based qHTS; stimulated with anti-CD3/CD4/CD28 beads; in transgenic mouse T cells; activation, % (series mostly up to about 46 µM); hit rate 0.065% among 360,000; AID 652025; in the data active = activation above about 50%; inconclusive = mostly about 30% to 49%; note: 0% is about no effect
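Unstimulated transgenic mouse T cells; 60-min compound exposure; bead-based TCR/CD4/CD28 stimulation; 18 h culture, 37 degrees C; dual fluorescence (EGFP, DsRed) plate cytometry.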
IDH1 autofl = interferes with resorufin fluorescence in IDH1 counter-screen | shares compounds with mIDH1 inhibitor | Resorufin detection reagent fluorescence interference, cell-free | inhibition of signal, % at 51.2 µM | 750 tested, under 10 active | AID 623980;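 note: 0% = wells with normal resorufin and full inhibition = wells lacking resorufin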
IDH1 WT = wild-type IDH1 (human) inhibition counterscreen. Potency, µM (series often up to 115 µM), for inactives: top-dose activity change, negative = inhibition, most hits filed as inhibitors. hit rate 9% among 750. WT IDH1 enzyme, NADPH diaphorase/resazurin fluorescence. shares compounds with mIDH1 inhibitor;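 note: potency is the fitted concentration of half-maximal effect; 0% = full WT IDH1 enzyme control and full inhibition = no enzyme wells; nearly all actives have a fitted effect of over 55% in size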
Target sequence (O75874 whole entry, looked up): as the sequence (O75874 whole entry R132H, stated change not applied) above, with H132R counted along it
mIDH1 confirm = inhibits human mutant IDH1 enzyme in cherrypick confirmation; shares compounds with mIDH1 inhibitor; IDH1 R132H enzyme, NADPH diaphorase/resazurin fluorescence; Potency, µM (titrated, usually from 76.6 µM), for the others: at the highest dose activity change, negative = inhibition, most hits filed as inhibitors; hit rate 83% among 750; note: potency is the fitted concentration of half-maximal effect; nearly all actives have a fitted effect of over 50% in size
* hit, by the source's call; ? = inconclusive; . = no result shown; [ ] = another dose, or the depositor's remark. A selection: hits, their analogues and other compounds. The true share with any hit is near 1.5%. Unless noted, calls come from the whole dose curve; as a rule, active = well fitted curve in the direction sought with a large enough effect; inconclusive = small, poorly fitted or top-dose-only effect, or another doubt; inactive = no such curve, though single readings can be large; an effect the other way counts as inactive or inconclusive.

SMILES | BRCA1 expr act | gsp antag | mIDH1 inhibitor | gsp agonist | IL2 activator | others
Cc1cc2nc(N3CCN(C(=O)c4ccco4)CC3)sc2cc1C | ? | 2% | 0% | -8%[15.4 µM] | 0
Cc1cc(NC(=O)CCCC(=O)N(c2ccccc2)C(C(=O)NC2CCCCC2)c2cccs2)no1 (configuration not stated) | -8% | 8% | ? | 26% | -4 | IDH1 autofl=1;IDH1 WT=9%;mIDH1 confirm=20µM*
Cc1cccn2c(=O)c3cc(C(=O)NCc4ccc(F)cc4)c(=N)n(CC4CCCO4)c3nc12 (configuration not stated) | -15% | -10% | 1% | ? | 0
CC(c1ccccc1)n1c(-c2cccs2)nc2c(c(=O)c3ccccc3n2C)c1=O (configuration not stated) | -1% | -13% | 32µM* | 0%[15.4 µM] | 0 | IDH1 autofl=2;IDH1 WT=20%;mIDH1 confirm=7.9µM*
O=C(NCCc1ccc(Cl)cc1)c1cnc2sc(N3CCCC3)nn2c1=O | . | . | 4% | . | .
O=C1NC[C@H](Cc2ccccc2)N(C[C@H]2CCCN2C[C@H](Cc2ccc(O)cc2)N2C[C@H](Cc3ccc(O)cc3)N(CC3CCCCCC3)C(=O)C2=O)C1=O | -63% | -21% | ? | . | -1 | IDH1 autofl=3;IDH1 WT=5%;mIDH1 confirm=16µM*
COc1ccc(N(C(=O)c2ccco2)C(C(=O)NC2CCCCC2)c2ccccc2)cc1 (configuration not stated) | 1% | -5% | ? | -4% | -4 | IDH1 autofl=-10;IDH1 WT=-20%;mIDH1 confirm=20µM*
CCOC(=O)C1=C(O)/C(=C/c2ccc(OCC(=O)O)c(OCC)c2)SC1=Nc1ccc(OC)cc1 | -7% | -19% | 46µM* | 23%[15.4 µM] | -1 | IDH1 autofl=8;IDH1 WT=50µM*;mIDH1 confirm=?
O=S(=O)(Nc1cccc2cccnc12)c1ccccc1Br | -63% | . | . | . | .
COc1cc([C@@H]2c3cc4c(cc3[C@@H](O)[C@H]3COC(=O)[C@H]23)OCO4)cc(OC)c1O[Si](C)(C)C(C)(C)C | -96% | -26% | 28µM* | 4% | 0 | IDH1 autofl=0;IDH1 WT=?;mIDH1 confirm=?
Cc1ccc(N(CCC#N)C(=O)CSc2nnc3ccccn23)cc1 | -4% | 5% | 3% | ? | 0
COc1ccc(C2C(C#N)=C(N)N(c3sc4c(c3C#N)CCCC4)C3=C2C(=O)CC(C)(C)C3)cc1OC (configuration not stated) | -25% | -2% | ? | -51% | -1 | IDH1 autofl=3;IDH1 WT=-4%;mIDH1 confirm=-25%
COc1ccc(NC(=O)Nc2ccc3c(c2)N(C)C(=O)CS3)cc1OC | -6% | -12% | -1% | 4% | 0
Cc1ccc(-c2nc3c4ccccc4n(CC(=O)NCc4ccc(F)cc4)c(=O)n3n2)cc1 | . | . | 10% | . | .
CCCCN(C)C(=O)c1cc2cc3cc(OC)ccc3nc2o1 | 6.3µM* | -16% | 6% | 16% | -1
CC(CCc1ccccc1)NC(=O)COC(=O)c1ccc(S(C)(=O)=O)c([N+](=O)[O-])c1 (configuration not stated) | -82% | ? | ? | 3%[15.4 µM] | -6 | IDH1 autofl=-3;IDH1 WT=2%;mIDH1 confirm=?
CCOc1ccc(Cn2c(CNS(=O)(=O)c3ccc(Cl)s3)nc3cccnc32)cc1 | . | . | -11% | . | .
Cc1cc(C)cc(NC(=O)Cc2csc(COc3cccc(C)c3)n2)c1 | . | . | 4% | . | .
O=C(NCC1COc2ccccc2O1)c1c[nH]c2ccc(S(=O)(=O)N3CCOCC3)cc2c1=O (configuration not stated) | -33% | -21% | ? | 1% | 0 | IDH1 autofl=-13;IDH1 WT=-21%;mIDH1 confirm=1%
CCCOc1ccc(C2C(C(=O)c3ccc(C)o3)=C(O)C(=O)N2Cc2ccco2)cc1OCC (configuration not stated) | 1% | -17% | 52µM* | ? | -1 | IDH1 autofl=-1;IDH1 WT=6%;mIDH1 confirm=?
CCN(C(=O)Cn1nc(Cc2cccnc2)c2ccccc2c1=O)c1ccccc1F | . | . | -21% | . | .
CC1(C)Cc2c(cnn2-c2cccc(F)c2)C(NC(=O)c2ccc(=O)[nH]n2)C1 (configuration not stated) | -23% | 0% | -1% | -14% | 0
COc1ccc(Br)cc1CN(C)C(=O)c1ccccc1SCC(=O)N1CCCC1 | -4% | -12% | 46µM* | 5%[15.4 µM] | 0 | IDH1 autofl=-2;IDH1 WT=9%;mIDH1 confirm=35µM*
Cc1nn(C)c(=O)n1-c1ccc(Oc2ccccc2)cc1 | 1% | 2% | 1% | -6% | -3
O=C1/C(=C/c2ccncc2)Oc2cc(OS(=O)(=O)c3ccccc3)ccc21 | -36% | -9% | 46µM* | -1% | -1 | IDH1 autofl=-2;IDH1 WT=?;mIDH1 confirm=16µM*
SMILES | BRCA1 expr act | gsp antag | mIDH1 inhibitor | gsp agonist | IL2 activator | others
CCc1ccccc1NC(=O)COC(=O)c1cn(CC)c2nc(C)ccc2c1=O | 4% | . | -6% | . | .
COc1ccc(Cn2ccnc2SCC(=O)NCc2ccccc2)cc1 | . | . | 0% | . | .
Cc1cc(C)n(-c2nc(NC(C)(C)C)nc(NC(C)(C)C)n2)n1 | -30% | -6% | 0% | 0% | 3
Cc1ccc(N(C(=O)c2snc(C(N)=O)c2N)C(C(=O)NC2CCCC2)c2ccc(C)o2)cc1 (configuration not stated) | -66% | -17% | ? | 16% | 1 | IDH1 autofl=-1;IDH1 WT=3%;mIDH1 confirm=20µM*
O=C(C(=Cc1ccc(F)cc1)C(=O)c1ccccc1)c1ccccc1 | 0% | . | . | . | -1
N#Cc1c(N2C(=O)Nc3ccccc3N2O)sc2c1CCCCCC2 | 12% | 6% | 11% | -11% | 2
Cc1nn(C)c(C)c1N1C(=O)c2cccc3c(N)ccc(c23)C1=O | -16% | 3% | 4% | ? | 8
COc1ccc(-c2ccc(SCC(=O)NC3CCCCC3)nn2)cc1 | ? | 0% | -3% | 17%[15.4 µM] | 1
Fc1ccc(-c2nc3ccc(Br)cn3c2Cc2cccc(F)c2)cc1 | 59% | . | . | . | 0
Cc1ccc(Nc2cc(C)nc(-c3ccccc3O)n2)cc1 | 54% | -14% | 3% | 0% | 17
CC(C)CCn1c(=O)c2sccc2n2c(CCCC(=O)NCCc3ccccc3)nnc12 | . | . | 12% | . | .
Cc1cc(NC(=O)CCC(=O)N(c2ccccc2)C(C(=O)NC2CCCC2)c2ccccc2F)no1 (configuration not stated) | -28% | -7% | ? | -2%[15.4 µM] | 0 | IDH1 autofl=-1;IDH1 WT=5%;mIDH1 confirm=22µM*
Cc1cccc(/C=N/Nc2cc(N3CCOCC3)nc(N3CCOCC3)n2)c1 | -67% | -27% | ? | -27% | 3 | IDH1 autofl=-1;IDH1 WT=-5%;mIDH1 confirm=13µM*
Fc1ccccc1N=C1NN=C(c2ccccc2)CS1 | -61% | -10% | -26% | -9%[15.4 µM] | -1
Cc1ccccc1/C=C/C(=O)c1ccc([N+](=O)[O-])o1 | -39% | -9% | ? | . | -1 | IDH1 autofl=-6;IDH1 WT=40µM*;mIDH1 confirm=?
CC(=O)N1c2ccc(Cl)cc2C2C=CCC2C1c1cccc2ccccc12 (configuration not stated) | -95% | 13% | 15µM* | -28% | -2 | IDH1 autofl=11;IDH1 WT=40µM*;mIDH1 confirm=6.3µM*
CC1(C)Oc2ccc3ccc(=O)oc3c2/C(=C/Nc2cccc(O)c2)C1=O | 0% | -10% | ? | 8% | -1 | IDH1 autofl=5;IDH1 WT=32%;mIDH1 confirm=40µM*
CCN1CCSc2ccc(C(=O)NCc3ccc(F)cc3)cc21 | -33% | . | 13% | . | .
Cc1cc(O)c(C(C)C)cc1C1(c2cc(C(C)C)c(O)cc2C)OC(=O)c2ccccc21 | -98% | ? | 16µM* | 6% | -2 | IDH1 autofl=0;IDH1 WT=-6%;mIDH1 confirm=16µM*

High-throughput results: PubChem, National Center for Advancing Translational Sciences (NCATS)
